Over roughly 16,000 sequences, “rpm ratio (pull-down/input)” has its median near 0.5; the highest 2% begin near 5.5. This is one part of a sample in which the highest values are shown more often than they occur.

The assay concerns the target T1, MBP-FoxP3dN (Mus musculus, UniProt Q99JB6 188-423).
T1 sequence: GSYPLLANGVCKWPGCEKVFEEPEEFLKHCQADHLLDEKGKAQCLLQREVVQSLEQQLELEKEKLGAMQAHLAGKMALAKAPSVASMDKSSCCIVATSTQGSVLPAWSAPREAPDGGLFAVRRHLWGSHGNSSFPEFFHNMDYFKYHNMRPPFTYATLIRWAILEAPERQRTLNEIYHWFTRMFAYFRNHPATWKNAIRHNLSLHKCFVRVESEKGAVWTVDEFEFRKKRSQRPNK
Description: PD-seq (MBP pull-down with sequencing); 20 mM Tris-HCl pH 7.5, 100 mM NaCl, 1.5 mM MgCl2, 0.4 uM protein, 0.1 uM dsDNA library, 30 min, room temperature, amylose pull-down; high values mean tight binding. Particulars: protein: recombinant; tags: His6-MBP; chain copies: 2; dsDNA, one strand shown. The procedure, abridged: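 A degenerate double-stranded DNA library, filled in with Klenow, was added at 0.1 µM to 0.4 µM His6-MBP-tagged mouse FoxP3 or FoxP1 fragment lacking the N-terminus, expressed in E. coli. Incubation lasted 30 min at room temperature in Tris pH 7.5 buffer with NaCl and MgCl2, after which complexes were collected on amylose resin, washed three times, digested with proteinase K to free the DNA, barcoded by PCR and sequenced by Illumina. Binding is the pooled-replicate reads-per-million enrichment of pull-down over input.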
“GATGATTGTTCTCCCAGCTGATGAATTTGCCCATTCGAGTAAACAAATTTTCCTAATCTTTCTGTTCAAGCGCCATCTAC”: the binding signal is 0.615 RPM ratio (pull-down/input).
To “GATGATTGTTCTCCCAGCTGATGAATTTCAACTGTCGAGTAAACAAATTTTCCTAATCTTTCTGTTCAAGCGCCATCTAC” belongs 0.377 RPM ratio (pull-down/input).
To “GATGATTGTTCTCCCAGCTGATGAATTAGTTGTTTCGAGTAAACAAATTTTCCTAATCTTTCTGTTCAAGCGCCATCTAC” belongs 6.61 RPM ratio (pull-down/input).
To “GATGATTGTTCTCCCAGCTGATGAATTGATTTATTCGAGTAAACAAATTTTCCTAATCTTTCTGTTCAAGCGCCATCTAC” belongs 2.58 RPM ratio (pull-down/input).
On to “GATGATTGTTCTCCCAGCTGATGAATTGCTTAAATCGAGTAAACAAATTTTCCTAATCTTTCTGTTCAAGCGCCATCTAC”, for which the binding signal is 0.457 RPM ratio (pull-down/input).
As for “GATGATTGTTCTCCCAGCTGATGAATTGTATTTCTCGAGTAAACAAATTTTCCTAATCTTTCTGTTCAAGCGCCATCTAC”, the binding signal is 2.06 RPM ratio (pull-down/input).
As to “GATGATTGTTCTCCCAGCTGATGAATTTAAGCATTCGAGTAAACAAATTTTCCTAATCTTTCTGTTCAAGCGCCATCTAC”, the binding signal was 5.65 RPM ratio (pull-down/input).
With “GATGATTGTTCTCCCAGCTGATGAATTAAAGCATTCGAGTAAACAAATTTTCCTAATCTTTCTGTTCAAGCGCCATCTAC”, the binding signal was 5.57 RPM ratio (pull-down/input).
To “GATGATTGTTCTCCCAGCTGATGAATTTGCTTTTTCGAGTAAACAAATTTTCCTAATCTTTCTGTTCAAGCGCCATCTAC” belongs 5.38 RPM ratio (pull-down/input).
With “GATGATTGTTCTCCCAGCTGATGAATTAATCTATTCGAGTAAACAAATTTTCCTAATCTTTCTGTTCAAGCGCCATCTAC”, the binding signal was 0.398 RPM ratio (pull-down/input).
To “GATGATTGTTCTCCCAGCTGATGAATTATGTTTCTCGAGTAAACAAATTTTCCTAATCTTTCTGTTCAAGCGCCATCTAC” belongs 4.18 RPM ratio (pull-down/input); to “GATGATTGTTCTCCCAGCTGATGAATTCTTTGCTTCGAGTAAACAAATTTTCCTAATCTTTCTGTTCAAGCGCCATCTAC”, 0.407 RPM ratio (pull-down/input); to “GATGATTGTTCTCCCAGCTGATGAATTCAATAGGTCGAGTAAACAAATTTTCCTAATCTTTCTGTTCAAGCGCCATCTAC”, 0.536 RPM ratio (pull-down/input).
As for “GATGATTGTTCTCCCAGCTGATGAATTGTATGGGTCGAGTAAACAAATTTTCCTAATCTTTCTGTTCAAGCGCCATCTAC”, the figure is 1.19 RPM ratio (pull-down/input); as for “GATGATTGTTCTCCCAGCTGATGAATTTGCTGTCTCGAGTAAACAAATTTTCCTAATCTTTCTGTTCAAGCGCCATCTAC”, 6.16 RPM ratio (pull-down/input).
To “GATGATTGTTCTCCCAGCTGATGAATTGTATGTATCGAGTAAACAAATTTTCCTAATCTTTCTGTTCAAGCGCCATCTAC” belongs 4.55 RPM ratio (pull-down/input); to “GATGATTGTTCTCCCAGCTGATGAATTTTTTTTTTCGAGTAAACAAATTTTCCTAATCTTTCTGTTCAAGCGCCATCTAC”, 0.217 RPM ratio (pull-down/input); to “GATGATTGTTCTCCCAGCTGATGAATTTGTTTGATCGAGTAAACAAATTTTCCTAATCTTTCTGTTCAAGCGCCATCTAC”, 5.99 RPM ratio (pull-down/input).
Turning to “GATGATTGTTCTCCCAGCTGATGAATTCTTGCATTCGAGTAAACAAATTTTCCTAATCTTTCTGTTCAAGCGCCATCTAC”, the binding signal was 6.02 RPM ratio (pull-down/input).
Regarding “GATGATTGTTCTCCCAGCTGATGAATTCCCGTCTTCGAGTAAACAAATTTTCCTAATCTTTCTGTTCAAGCGCCATCTAC”, the binding signal was 0.33 RPM ratio (pull-down/input).
Turning to “GATGATTGTTCTCCCAGCTGATGAATTTGTCTACTCGAGTAAACAAATTTTCCTAATCTTTCTGTTCAAGCGCCATCTAC”, the binding signal is 5.77 RPM ratio (pull-down/input).
To “GATGATTGTTCTCCCAGCTGATGAATTGTGTGTATCGAGTAAACAAATTTTCCTAATCTTTCTGTTCAAGCGCCATCTAC” belongs 6.39 RPM ratio (pull-down/input); to “GATGATTGTTCTCCCAGCTGATGAATTGATTGTCTCGAGTAAACAAATTTTCCTAATCTTTCTGTTCAAGCGCCATCTAC”, 2.86 RPM ratio (pull-down/input).
Take “GATGATTGTTCTCCCAGCTGATGAATTTGATTGGTCGAGTAAACAAATTTTCCTAATCTTTCTGTTCAAGCGCCATCTAC”: the binding signal is 5.03 RPM ratio (pull-down/input).
As for “GATGATTGTTCTCCCAGCTGATGAATTATTAGCGTCGAGTAAACAAATTTTCCTAATCTTTCTGTTCAAGCGCCATCTAC”, the binding signal is 0.786 RPM ratio (pull-down/input).
With “GATGATTGTTCTCCCAGCTGATGAATTGGCGACGTCGAGTAAACAAATTTTCCTAATCTTTCTGTTCAAGCGCCATCTAC”, the binding signal was 0.41 RPM ratio (pull-down/input).
As for “GATGATTGTTCTCCCAGCTGATGAATTTGCATTCTCGAGTAAACAAATTTTCCTAATCTTTCTGTTCAAGCGCCATCTAC”, the figure is 6.29 RPM ratio (pull-down/input).
As for “GATGATTGTTCTCCCAGCTGATGAATTCACGTCATCGAGTAAACAAATTTTCCTAATCTTTCTGTTCAAGCGCCATCTAC”, the figure is 0.59 RPM ratio (pull-down/input); as for “GATGATTGTTCTCCCAGCTGATGAATTAGGCAAATCGAGTAAACAAATTTTCCTAATCTTTCTGTTCAAGCGCCATCTAC”, 0.601 RPM ratio (pull-down/input); as for “GATGATTGTTCTCCCAGCTGATGAATTTTTTTGCTCGAGTAAACAAATTTTCCTAATCTTTCTGTTCAAGCGCCATCTAC”, 0.366 RPM ratio (pull-down/input).
As for “GATGATTGTTCTCCCAGCTGATGAATTGCGAGGGTCGAGTAAACAAATTTTCCTAATCTTTCTGTTCAAGCGCCATCTAC”, the binding signal is 0.611 RPM ratio (pull-down/input).
“GATGATTGTTCTCCCAGCTGATGAATTGTGCCTCTCGAGTAAACAAATTTTCCTAATCTTTCTGTTCAAGCGCCATCTAC”: the binding signal was 6.79 RPM ratio (pull-down/input).
